Data published in the supplement of paper PMC10981050.
Several values for one entry are separate records, joined by “and”; a condition that tells them apart may be missing. Equal values may be shown once.

Legend:
Test in all cases: cell viability relative to vehicle control; higher = less cytotoxic
Conditions in all cases: 10 µM
K562 = tested on: K562
How it was run: (§1)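 Each screen used CRISPR-edited mutant and wild-type clones from four leukaemia lines. Compounds were acoustically dispensed at a single 10 µM dose, and CellTiter-Glo luminescence was read after 48 h with the supernatant first removed. Viability was analysed in Genedata Screener and given as percent of the on-plate vehicle control.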

MARIMO = tested on: MARIMO
How it was run: as §1

MOLM14 = tested on: MOLM14
How it was run: as §1

OCI-AML2 = tested on: OCI-AML2
How it was run: as §1

| Structure (SMILES) | cell viability (K562; SRSF2 genotype: SRSF2 P95H/wt) | cell viability (K562; SRSF2 genotype: SRSF2 wt/wt) [%] | cell viability (MARIMO; SRSF2 genotype: SRSF2 P95H/wt) [%] | cell viability (MARIMO; SRSF2 genotype: SRSF2 wt/wt) [%] | cell viability (MOLM14; SRSF2 genotype: SRSF2 P95H/wt) [%] | cell viability (MOLM14; SRSF2 genotype: SRSF2 wt/wt) [%] | cell viability (OCI-AML2; SRSF2 genotype: P95H/wt) [%] | cell viability (OCI-AML2; SRSF2 genotype: wt/wt) [%] |
| --- | --- | --- | --- | --- | --- | --- | --- | --- |
| CCOC(C)OCCc1ccccc1 (stereo not drawn) [Efetaal] | 105% and 100% | 108 | 97.8 | 99.3 | 107 | 107 | 104 | 98.9 |
| CC=C(C)C(=O)O [Tiglic acid] | 102% and 106% | 109 | 101 | 103 | 102 | 109 | 110 | 98 |
| C[C@]1(COc2ccc(N3CCC(Oc4ccc(OC(F)(F)F)cc4)CC3)cc2)Cn2cc([N+](=O)[O-])nc2O1 [Delamanid] | 97.1% and 93.5% | 93.5 | 94.6 | 100 | 94.9 | 101 | 83.8 | 88.6 |
| Cn1c(=O)cc(N2CCC[C@@H](N)C2)n(Cc2cc(F)ccc2C#N)c1=O [Trelagliptin] | 100% and 93.3% | 92.1 | 96.8 | 101 | 98.3 | 99.2 | 100 | 102 |
| CC(C)=CCC[C@](C)(O[C@@H]1O[C@H](CO)[C@@H](O)[C@H](O)[C@H]1O)[C@H]1CC[C@]2(C)[C@@H]1[C@H](O)C[C@@H]1[C@@]3(C)CC[C@H](O)C(C)(C)[C@@H]3[C@@H](O[C@@H]3O[C@H](CO)[C@@H](O)[C@H](O)[C@H]3O)C[C@]12C [Ginsenoside Rg1] | 95.2% and 91.8% | 101 | 96.7 | 94.4 | 97.5 | 98.4 | 99.5 | 104 |
| C[C@@]1(c2cc(-c3cncnc3)c(F)cc2F)CCSC(N)=N1 | 100% and 99.9% | 100 | 104 | 105 | 92.2 | 102 | 100 | 99.2 |
| CCCCCCCCCCCCCCCCn1cc[n+](Cc2ccccc2)c1C | 0.26% and 0.36% | 0.22 | 0.21 | 0.19 | 0.01 | 0 | 0.05 | 0.07 |
| O=C1CC(c2c[nH]c3ccc(F)cc23)C(=O)N1 (stereo not drawn) | 103% | 111 | 100 | 102 | 103 | 108 | 100 | 101 |
| CN(C)c1ccc2nc3c(C(=O)O)cc(=O)c(O)c-3oc2c1 [Gallocyanine] | 84.7% and 76.8% | 77.7 | 82.6 | 87.4 | 85.3 | 86.2 | 84 | 78.8 |
| CCCCCOc1ccc(-c2ccc(-c3ccc(C(=O)N[C@H]4C[C@@H](O)[C@@H](O)NC(=O)[C@@H]5[C@@H](O)[C@@H](C)CN5C(=O)[C@H]([C@@H](C)O)NC(=O)[C@H]([C@H](O)[C@@H](O)c5ccc(O)cc5)NC(=O)[C@@H]5C[C@@H](O)CN5C(=O)[C@H]([C@@H](C)O)NC4=O)cc3)cc2)cc1 | 77.8% and 78.3% | 80.5 | 95.7 | 94.3 | 82.7 | 84.5 | 77.5 | 82.8 |
| CC1CCC2(O)C(C)(C)C3CCC2(C)C1C3 (stereo not drawn) [Patchouli alcohol] | 92.3% and 85.5% | 89.2 | 89.5 | 102 | 91.1 | 89.5 | 80.6 | 93 |
| Nc1ccc(S(=O)(=O)Nc2ccccn2)cc1 [Sulfapyridine (Dagenan)] | 94.3% and 101% | 97.1 | 97.7 | 107 | 103 | 100 | 106 | 97.6 |
| CC(C)=CCC[C@](C)(O)[C@H]1CC[C@]2(C)[C@@H]1[C@H](O)C[C@@H]1[C@@]3(C)CC[C@H](O[C@@H]4O[C@H](CO)[C@@H](O)[C@H](O)[C@H]4O[C@@H]4O[C@H](CO)[C@@H](O)[C@H](O)[C@H]4O)C(C)(C)[C@@H]3CC[C@]12C [20S-Ginsenoside Rg3] | 107% and 97.7% | 101 | 108 | 108 | 101 | 102 | 105 | 104 |
| O=c1[nH]nc2c3c(cccc13)N=C(CN1Cc3ccccc3C1)N2 | 69.4% and 77.8% | 66.3 | 93 | 108 | 74.5 | 65.6 | 69.7 | 86.2 |
| Cc1cnc(Nc2ccc(F)cc2Cl)nc1-c1c[nH]c(C(=O)NC(CO)c2cccc(Cl)c2)c1 (stereo not drawn) | 60.8% and 83.2% | 72.9 | 44.9 | 46 | 58.5 | 48.1 | 47.4 | 47.7 |
| CC(C)CN(C[C@@H](O)[C@H](Cc1ccccc1)NC(=O)O[C@H]1CCOC1)S(=O)(=O)c1ccc(N)cc1 [Amprenavir (Agenerase)] | 89.2% and 83.5% | 86.4 | 77.8 | 93.5 | 90.2 | 89.8 | 101 | 99.4 |
| O=C1NC(=O)/C(=C/c2ccc3c(c2)OC(F)(F)O3)S1 | 103% and 97.1% | 98.1 | 101 | 99.8 | 96.9 | 101 | 95.3 | 103 |
| O=c1[nH]c(=O)n([C@H]2C[C@H](O)[C@@H](CO)O2)cc1Br [Bromodeoxyuridine (BrdU)] | 90.5% and 102% | 96.1 | 91.2 | 88 | 80.8 | 79.1 | 90.5 | 99.9 |
| CNc1ccc([N+](=O)[O-])c(Nc2ccc3[nH]ncc3c2)n1 | 59.1% and 76.9% | 58.6 | 50.4 | 60 | 18.1 | 9.24 | 18.9 | 26.6 |
| CC/C(=C(/CC)c1ccc(O)cc1)c1ccc(O)cc1 [Diethylstilbestrol] | 80.1% and 78.1% | 78.8 | 84.5 | 87.1 | 75.1 | 87.8 | 74.8 | 81.4 |
| CC1(C)S[C@@H]2[C@H](NC(=O)[C@H](C(=O)O)c3ccsc3)C(=O)N2[C@H]1C(=O)O [Ticarcillin sodium] | 95.6% and 98.8% | 104 | 101 | 95.7 | 96.3 | 101 | 98.2 | 89.6 |
